Myeloid diff 2: induction of myeloid progenitor differentiation, primary screen, cell-based, flow cytometry, MLPCN library; ER-HoxA9 myeloid progenitors, lysozyme-GFP differentiation; calls only at 10 µM; actives 1% (n = 360,000);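 active = normalized GFP-positive differentiation at or above the plate's own cutoff, the solvent-only control mean plus 3 SD; inconclusive = no clear call, values can overlap the other calls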;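 note: cells exposed to compound for four days before flow analysis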
GC-A act: GC-A stimulated cGMP production enhancers – HEK293 GC-A cells, cGMP TR-FRET, EC30 ANP, primary screen; 0% at EC30 ANP, 100% saturating ANP; activation, % at 10 µM; Atrial natriuretic peptide receptor 1 (Homo sapiens), P16066; actives 0.14% (n = 370,000); in the data active = activation above about 40%
GC-B act: human GC-B receptor activators, primary screen, HEK293 GC-B cells, cGMP TR-FRET, EC30 CNP; activation, % at 10 µM; AID 1920062, 2024; Atrial natriuretic peptide receptor 2 (Homo sapiens), P20594; 0% at EC30 CNP, 100% saturating CNP; actives 0.11% (n = 370,000);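 active = activation at 10 µM reaching about 35% in either raw or pattern-adjusted values, limit read from the data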
Target sequence (P20594 whole entry, looked up): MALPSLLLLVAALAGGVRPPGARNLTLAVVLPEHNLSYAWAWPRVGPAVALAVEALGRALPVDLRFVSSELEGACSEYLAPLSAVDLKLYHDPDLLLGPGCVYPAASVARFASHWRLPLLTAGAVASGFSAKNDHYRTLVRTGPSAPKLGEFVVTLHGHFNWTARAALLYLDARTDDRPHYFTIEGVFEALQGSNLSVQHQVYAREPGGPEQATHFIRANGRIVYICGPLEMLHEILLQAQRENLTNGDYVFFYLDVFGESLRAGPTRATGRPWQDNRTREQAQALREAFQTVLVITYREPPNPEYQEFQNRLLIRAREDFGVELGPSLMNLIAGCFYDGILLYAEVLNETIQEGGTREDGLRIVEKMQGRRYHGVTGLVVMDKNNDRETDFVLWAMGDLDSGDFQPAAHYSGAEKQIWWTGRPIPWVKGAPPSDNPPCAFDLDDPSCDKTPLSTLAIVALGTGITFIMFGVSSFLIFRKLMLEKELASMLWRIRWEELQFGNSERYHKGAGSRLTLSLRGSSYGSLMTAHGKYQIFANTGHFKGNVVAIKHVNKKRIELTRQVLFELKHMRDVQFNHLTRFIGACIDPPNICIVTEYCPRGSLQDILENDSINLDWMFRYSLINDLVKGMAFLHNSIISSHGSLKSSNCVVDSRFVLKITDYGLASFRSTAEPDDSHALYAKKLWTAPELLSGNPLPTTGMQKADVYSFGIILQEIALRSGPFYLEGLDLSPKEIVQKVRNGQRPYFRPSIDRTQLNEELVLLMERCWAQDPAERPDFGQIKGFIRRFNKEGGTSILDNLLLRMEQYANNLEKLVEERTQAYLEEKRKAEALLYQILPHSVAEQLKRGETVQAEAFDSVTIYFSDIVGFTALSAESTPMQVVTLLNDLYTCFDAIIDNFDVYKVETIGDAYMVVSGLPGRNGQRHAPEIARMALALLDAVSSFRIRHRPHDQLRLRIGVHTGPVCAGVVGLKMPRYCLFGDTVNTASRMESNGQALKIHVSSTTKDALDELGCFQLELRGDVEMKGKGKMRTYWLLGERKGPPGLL
Granule exo inh: LAMP-1 surface exposure blockers, TALL-104 cells – cell-based, flow cytometry, MLPCN library, primary screen; TALL-104 LAMP-1 surface exposure; cells stimulated with thapsigargin and PMA; inhibition, % at 10 µM; actives 0.66% (n = 360,000);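 active = inhibition above about 55%, limit read from the data; inconclusive = no clear call, values can overlap the other calls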
The depositor's hits bear a star; i = inactive; ? = inconclusive; · = not tested or not shown; + = active, no number. In the library only some 1.8% were active in any assay of this set; here they are far more common.

SMILES	Myeloid diff 2	GC-A act	GC-B act	Granule exo inh
Cc1cccc(Nc2nc(N)nc(CCl)n2)c1	i	7	-1	70*
O=C1C=CC(=Nc2ccc3c(c2)Cc2cc(F)ccc2-3)O1	i	33	35*	-6
COc1cc2nc(N(CCN(C)C)C(=O)c3ccc4ccccc4c3)sc2cc1OC	?	·	·	1
COc1ccc(C(C(=O)NC(C)(C)C)n2c(-c3ccc(=O)[nH]c3)nc3ccccc32)cc1 (centres undefined)	i	45*	45*	2
COc1ccccc1NC(=S)OCCN1CCCC12CCC(c1ccccc1)CC2 (centres undefined)	·	-1	-6	·
COC(=O)[C@]12CCCCC=C1N(Cc1ccc3c(c1)OCO3)C(=O)[C@H](CC(=O)NCCCN1CCCC1=O)C2	i	1	5	10
CC(C)O/C(=N/S(=O)(=O)c1ccc(Cl)cc1)c1ccccc1	i	-6	2	-2
CCCC/C=C1/[C@@H](c2ccc(Cl)cc2)N(Cc2ccc3c(c2)OCO3)C2=N[C@@H](c3ccccc3)CC(=O)N21	·	4	5	·
Fc1ccc(-c2cc(-c3nnc4n3CCCCC4)c3ccccc3n2)cc1	i	0	10	1
COc1cc(C2C(C#N)=C(N)Oc3cc(O)ccc32)cc2c1OCO2 (centres undefined)	i	53*	0	6
COC(=O)c1cc2ccccc2c([N+](=O)[O-])c1O	i	0	-1	36
COc1cccc(Cn2cc(COC(=O)N3CCCC3)nn2)c1	·	3	-1	·
COC(=O)Cc1[nH]nc2c1C1(C(=O)N(Cc3ccccc3)c3ccccc31)C(C#N)=C(N)O2 (centres undefined)	?	-6	-7	-7
O=C(O)c1ccc(NC(=O)c2cccc(S(=O)(=O)Nc3ccc(C(=O)O)cc3)c2)cc1	i	-1	0	-1
CCOC(=O)c1[nH]c(C)c(C(=O)Nc2ccc(Cl)cc2)c1C	i	-9	-5	-5
CCC(=O)N(c1ccccc1)C1CCN(C(=O)C(Cc2ccccc2)NC(C)=O)CC1 (centres undefined)	·	-1	3	·
Cc1cccn2c(=O)c3cc(C(=O)NC4CCCCC4C)n(C)c3nc12 (centres undefined)	+	6	3	-1
N/C(=N/OC(=O)c1ccccc1Cl)c1ncc([N+](=O)[O-])s1	+	-1	-10	38
CCN1/C(=C/c2ccc3cc(C)cc(C)c3[n+]2CC)Sc2cc(C)ccc21	?	-45	-23	77*
COC(=O)[C@]12C[C@H](CC(=O)NCC3CCCCC3)C(=O)N(CCc3ccc(OC)c(OC)c3)C1=C[C@H](C(C)(C)C)O[C@@H]2C	·	-4	-9	·
Cc1ccc(NC(=O)Cn2sc3nc(C)cc(C)c3c2=O)c(Cl)c1	i	17	5	81*
Cc1ccc2[nH]c3c(c2c1)CN(C(=O)CN1CC(C)OC(C)C1)CC3 (centres undefined)	+	-3	3	-1
Cc1ccc(Nc2c(-c3ccco3)nc3nc(C)cc(C)n23)cc1	i	68*	13	0
COC(=O)c1cccc(C23CC4(C2)[C@H](CN(Cc2ccc(C(F)(F)F)cc2)[C@@H]4c2ccccc2)C3c2ccc(Cl)nc2)c1 (some centres undefined)	i	-6	-10	77*
CC(C)(C)n1nnnc1CN(Cc1cccnc1)Cc1ccccc1Cl	+	-8	-12	2
SMILES	Myeloid diff 2	GC-A act	GC-B act	Granule exo inh
Cc1cc(OC(C)CCN2CCC(C(O)(c3ccccc3)c3ccccc3)CC2)ccc1Br (centres undefined)	·	-20	-2	·
N=c1c2c3c(sc2nc2n1CCC2)CCCC3	i	13	-2	-5
CCCN1CCN(c2ncnc3c2nnn3Cc2ccccc2)CC1	+	2	3	0
Cc1ccc2nc(N3C(=O)C(O)=C(C(=O)c4ccc(C)o4)C3c3ccc(O)cc3)sc2c1 (centres undefined)	+	9	0	8
COC(=O)c1sc(-c2ccc(Cl)cc2)cc1NC(=O)/C=C/C(=O)O	i	47*	-9	19
O=C(c1cccs1)N1CC[C@H]2[C@H](CCCN2Cc2cc(F)cc(F)c2)C1	·	2	-3	·
Cc1cc(O)ccc1Nc1nc(-c2cccs2)cs1	+	-10	-4	1
CCOc1ccc(/C=C/C2=Cc3c(sc(NC(=O)CSc4n[nH]c(N)n4)c3C#N)C(C)(C)C2)cc1	i	-10	-3	78*
CCN1CCN(CCCNC(=O)c2ccc3c(c2)NC(=O)/C(=C\c2cccc(C)c2)S3)CC1	?	4	9	20
O=C(NCCc1ccccc1)C1CCN(c2nc3ccccc3o2)CC1	i	-3	-6	-1
CC(Cl)C(=O)N1CCC(C(=O)NCC2COc3ccccc3O2)CC1 (centres undefined)	·	5	-7	·
Cc1c(O)ccc(/C(Cc2ccc3ccccc3n2)=N\N)c1O	+	10	1	1
CC(=O)c1cc(-c2ccc(Cl)c(C(F)(F)F)c2)c(=O)n2c1CCC2	·	3	20	·
CCOCCCNc1nc2c(C)cccn2c(=O)c1/C=C1\SC(=S)N(C(C)CC)C1=O (centres undefined)	+	0	-4	3
CN(C)c1ccc(C=C2SC(=S)N(Cc3ccco3)C2=O)cc1	+	1	-3	105*
C#CCN(Cc1ccco1)C(=O)c1nnc2c3ccccc3n(S(=O)(=O)c3ccc(C)cc3)c2n1	·	3	9	·
O=C(c1ccc2c(c1)OCO2)N1CCCc2ccccc21	i	0	0	0
Cc1cccn2c(=O)c(C=O)c(NCc3ccccc3)nc12	+	-1	1	-2
CCOC(=O)CN1C(=O)N(c2ccc(OC)cc2)[C@H]2CC3c4ccccc4C[C@]3(C)[C@@H](C(=O)N(C)C3CCCCC3)C[C@H]21 (some centres undefined)	·	-2	3	·
COc1ccc(SCC(O)Cn2c3ccccc3c3ccccc32)c(OC)c1 (centres undefined)	+	-8	-11	-6
CCCN1C(=O)/C(=C/c2ccc(C)o2)SC1=Nc1ccc(OCC)cc1	i	0	6	70*
Cc1cccc(C)c1NC(=O)C1CCN(c2ncccn2)CC1	·	2	1	·
CNC(=S)N/N=C/c1c2ccccc2c(Cl)c2ccccc12	i	1	-2	56*
O=C(NCc1cccc(C(F)(F)F)c1)c1cccc2c1C(=O)c1ccc(N3CCC(Cc4ccccc4)CC3)cc1S2(=O)=O	+	·	·	-8
Cc1ccc(NN2C(=O)C=C(c3ccccc3)C2=O)cc1	i	32	14	67*
O=c1[nH]c(=O)n([C@H]2C[C@H](O)[C@@H](CO)O2)cc1C(F)(F)F	+	-1	4	3
CS(=O)(=O)c1cnc(-c2ccccc2)nc1Sc1ccc(F)cc1	i	-17	2	-8

Screening results (PubChem)
